# PfHsp90 yeast 2 = growth inhibition of PfHsp90-expressing yeast, primary screen, antimalarial PfHsp90 inhibitor project, S. cerevisiae, BacTiter-Glo luminescence, single point, set 2; 310,000 compounds, 0.32% hits; BacTiter-Glo ATP, 48 h; yeast lacking PDR1 and PDR3 efflux regulators; inhibition, % at 9.4 µM;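 active = every replicate shows inhibition above about 80%, whatever the replicate mean, limit read from the data; inconclusive = mean inhibition reaches the set limit but some replicate falls short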;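 also: 0% = DMSO neutral controls and 100% = 20 µM radicicol positive controls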
# SKKanGAS inh = S. pyogenes SKKanGAS growth inhibitors in kanamycin, primary screen, streptokinase expression inhibitor project, SKKanGAS strain, BacTiter-Glo luminescence; 6 h; inhibition, % at 7.5 µM; 300,000 compounds, 1.3% hits;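 active = mean replicate score, as percent of positive control median, at least 50; inconclusive = mean below 50 but one replicate at or above 50; inactive = mean and every replicate below 50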;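 also: strain carries kanamycin resistance gene driven by streptokinase promoter and grows in 40 µg/ml kanamycin; loss of luminescence reflects streptokinase promoter inhibition or plain growth inhibition; 0% = median of DMSO wells and 100% = positive control at its reference dose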
# tim10-1 inh = growth inhibitors of tim10-1 mutant yeast, primary screen, luminescence, uHTS; S. cerevisiae tim10-1 ts strain growth, BacTiter-Glo, 24 h; inhibition, % at 20 µM; 330,000 compounds, 2.2% hits;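 active = inhibition of at least 40%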;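 also: mutant grown at 25 °C; 0% = DMSO wells with yeast and 100% = wells holding no yeast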
# tim23-1 inh = growth inhibitors of tim23-1 mutant yeast, primary screen, luminescence, uHTS. 330,000 compounds, 1.3% hits. inhibition, % at 20 µM. S. cerevisiae tim23-1 growth, BacTiter-Glo luminescence, 24 h;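 active = growth inhibition of the mutant yeast at or above 50%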;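 also: temperature-sensitive mutant grown at 25 °C; plate controls were DMSO-treated mutant yeast for no effect and medium wells lacking yeast for full effect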
# ATG4B inhibitor = ATG4B protease inhibitors, primary screen, biochemical, fluorescence, uHTS; Cysteine protease ATG4B (Homo sapiens), Q9Y4P1; ATG4B cleavage of LC3-PLA2, NBD-HPC fluorescence, 1 h; inhibition, % at 8.33 µM; 340,000 compounds, 0.51% hits; AID 504462, 2011; in the data active = inhibition above about 40%
# Target sequence (Q9Y4P1 whole entry, looked up): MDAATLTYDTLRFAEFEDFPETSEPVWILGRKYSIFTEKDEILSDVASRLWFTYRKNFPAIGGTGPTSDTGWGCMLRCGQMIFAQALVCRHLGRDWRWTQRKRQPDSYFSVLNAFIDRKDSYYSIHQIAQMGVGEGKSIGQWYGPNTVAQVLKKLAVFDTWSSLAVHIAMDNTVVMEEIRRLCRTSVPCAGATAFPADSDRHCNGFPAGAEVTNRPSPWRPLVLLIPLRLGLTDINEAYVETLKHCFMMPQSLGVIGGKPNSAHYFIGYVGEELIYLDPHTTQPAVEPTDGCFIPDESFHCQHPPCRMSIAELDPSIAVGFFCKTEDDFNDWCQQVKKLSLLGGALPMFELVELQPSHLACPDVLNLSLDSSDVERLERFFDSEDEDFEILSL
# TIM10 inh = growth inhibitors of isogenic TIM10 control yeast, primary screen, counter-screen for tim10-1 yeast inhibitor project, luminescence, uHTS | inhibition, % at 10 µM | S. cerevisiae TIM10 strain growth, BacTiter-Glo luminescence, 24 h | AID 463195, 2010 | 330,000 compounds, 1.4% hits;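 active = inhibition of 40% or more at the single tested concentration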;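 also: wild-type TIM10 isogenic control strain grown at permissive 25 °C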
# tim10-1 conf = growth inhibitors of tim10-1 mutant yeast, confirmation, single concentration, luminescence, S. cerevisiae; shares compounds with tim10-1 inh; S. cerevisiae tim10-1 ts strain growth, BacTiter-Glo, 24 h; inhibition, % at 20 µM; 7,400 compounds, 56% hits;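 active = inhibition of yeast growth at or above a set limit in either of two repeat tests at 20 µM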;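 also: tim10-1 mutant grown at permissive 25 °C to find synthetic lethal compounds; 0% = DMSO yeast wells and 100% = medium wells without yeast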
# TIM10 conf = growth inhibitors of wild-type TIM10 yeast, confirmation, counter-screen for tim10-1 synthetic lethality project, single concentration, luminescence, S. cerevisiae. shares compounds with TIM10 inh. S. cerevisiae tim10 strain growth, BacTiter-Glo luminescence, 24 h. inhibition, % at 10 µM. 4,600 compounds, 63% hits;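 active = inhibition of yeast growth at or above a set limit in either of two replicates at 10 µM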;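 also: this counterscreen used the strain with wild-type TIM10; 0% = yeast with DMSO and 100% = medium wells lacking yeast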
# tim23-1 confirm = tim23-1 mutant yeast growth inhibitors, confirmation, luminescence, single concentration | shares compounds with tim23-1 inh | S. cerevisiae tim23-1 growth, BacTiter-Glo luminescence, 24 h | inhibition, % at 20 µM | 4,400 compounds, 83% hits | AID 463218, 2010;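 active = inhibition above about 39% in either of two replicate wells at 20 µM, limit read from the data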;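 also: temperature-sensitive tim23-1 mutant grown at 25 °C; 0% = DMSO wells with yeast and 100% = medium wells without yeast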
# * hit, by the source's call; ? = inconclusive; · = not tested or not shown. In the library only some 4.7% were active in any assay of this set; here they are far more common.
SMILES,PfHsp90 yeast 2,SKKanGAS inh,tim10-1 inh,tim23-1 inh,ATG4B inhibitor,TIM10 inh,tim10-1 conf,tim23-1 confirm,others
CCc1nc2ccc(C(=O)NCc3ccco3)cc2nc1CC,5,-10,23,24,3,29,·,·,
CCCC(=O)OC(C(=O)Nc1cc(C(F)(F)F)ccc1Cl)c1ccccc1 (stereo not given),0,-13,3,10,5,-2,·,·,
NC(=O)Nc1ccc(Cl)cc1,-12,-8,-14,9,-3,-25,·,·,
Cc1nc2sc3c(c2c(=O)[nH]1)CCCCC3,3,-1,0,1,6,-4,·,·,
CC(C)NC(=O)/C(C#N)=C/c1cccc(NC(=O)c2ccccc2Cl)c1,-2,5,70*,78*,-13,63*,67*,67*,TIM10 conf=1
Cc1ccc(C(=O)O/N=C(\N)Cc2cccs2)c(Cl)c1,5,5,69*,91*,13,85*,63*,87*,TIM10 conf=86*
COC(=O)c1oc2ccc(Br)cc2c1-n1cccc1,12,2,17,1,5,-8,·,·,
Cc1ccccc1-c1nnc2c3ccccc3c(C)nn12,-9,4,4,17,6,1,·,·,
CNC(=O)Nc1ccccc1C(=O)Nc1ccccc1,11,35,6,14,6,0,·,·,
Cc1c(C#N)c(N=CN(C)C)c(C(=O)c2ccc(Br)cc2)n1-c1ccccc1,22,-11,41*,56*,-18,42*,25,35,TIM10 conf=22
OC1CCN(c2c3c(nc4cc(-c5cccc(F)c5)nn24)CCCC3)CC1,6,9,41*,51*,-16,15,19,35,
CC(C)=CCSc1nnc([C@@H](NC(=O)OC(C)(C)C)C(C)C)o1,·,-1,20,27,9,17,·,·,
CCOc1ccc2c(c1)-c1c(ssc1=S)C(C)(C)N2,-5,-18,48*,52*,-11,37,40*,56*,
Cc1ccccc1C(=O)NC(=S)Nc1ccccc1C(=O)O,-8,-13,30,18,10,7,·,·,
NNC(=O)c1[nH]c(-c2ccccc2)cc1-c1ccccc1,-9,23,57*,53*,-5,41*,44*,46*,TIM10 conf=21
Cc1c(C(=O)NN)[nH]c2ccc([N+](=O)[O-])cc12,·,-5,24,8,-6,4,·,·,
COc1ccc(-c2cc(C(F)(F)F)c3c(=O)n(-c4ccccc4)[nH]c3n2)cc1,·,13,10,30,21,5,·,·,
O=[N+]([O-])c1cc([N+](=O)[O-])c2cc3ccccc3nc2c1,10,15,75*,69*,14,86*,42*,44*,TIM10 conf=97*
O=C(c1cc(-c2ccccc2Cl)nc2ccccc12)N1CCN(c2ccccc2O)CC1,·,28,23,40,11,20,·,·,
CCOP(=O)(c1ccccc1)C1(O)CCCCC1 (stereo not given),10,-4,2,5,-10,-11,·,·,
C#CCOCCOCCOCCNc1nc(N2CCN(C(=O)CCCCCCCCCCNC(=O)[C@H](CCCN=C(N)N)n3cc(C[C@@H](C)CC)nn3)CC2)nc(N2CCN(C(=O)CCCCCCCCCCNC(=O)[C@@H]([C@H](C)CC)n3cc(CCCCCN)nn3)CC2)n1,·,·,29,32,·,-12,·,·,
Cc1ccc(C(=O)O/N=C2\CC3CCC2(C)C3(C)C)cc1 (stereo not given),-26,19,67*,66*,7,76*,67*,68*,TIM10 conf=75*
COc1ccc(O)c(-c2cc(-c3ccc(F)cc3)n[nH]2)c1,-16,-4,49*,63*,-3,30,27,72*,
Cc1ccc(C(=O)Nc2nnc(C3CCCCC3)s2)o1,9,-10,46*,52*,-5,24,35*,45*,
O=[N+]([O-])c1cccc(C2NCC(c3ccccc3Cl)c3c2[nH]c2ccccc32)c1 (stereo not given),1,21,59*,58*,19,63*,52*,76*,TIM10 conf=58*
SMILES,PfHsp90 yeast 2,SKKanGAS inh,tim10-1 inh,tim23-1 inh,ATG4B inhibitor,TIM10 inh,tim10-1 conf,tim23-1 confirm,others
CN(C(=O)COC(=O)c1ccc(S(=O)(=O)N2CCCC2)cc1)c1ccccc1,·,2,33,25,6,8,·,·,
COc1ccc(Nc2nc(-c3ccccc3)c3ccccc3n2)cc1,-61,-20,9,22,2,17,·,·,
CC(C)N=c1cc2n(-c3ccc(Cl)cc3)c3ccccc3nc-2cc1Nc1ccc(Cl)cc1,11,98*,41*,58*,-6,24,2,57*,
CC12CCC(C(=O)N(CSC(=S)N/N=C\c3ccccc3O)C1=O)C2(C)C (stereo not given),8,108*,47*,66*,-9,44*,24,57*,TIM10 conf=38*
Cc1ccc(NC(=O)C(OC(=O)c2cc(C)oc2C)c2ccccc2)cc1 (stereo not given),0,5,26,21,-5,14,·,·,
CCOC(=O)c1ccc(NC(=S)NC(=O)C2CCCC2)cc1,-22,8,48*,58*,3,41*,36*,44*,TIM10 conf=53*
CCCCNC(=O)c1sc2ncnc(N3CCc4ccccc4C3)c2c1C,·,3,48*,55*,20,43*,35*,51*,TIM10 conf=36*
CCOC(=O)C1Nc2ccccc2C2c3ccccc3CC12 (stereo not given),8,-6,50*,59*,-10,35,51*,60*,
O=C(Oc1cc(=O)oc2c1c(=O)n1c3c(cccc23)CC1)c1ccc(F)cc1,·,42,46*,71*,4,47*,4,53*,TIM10 conf=31
CCNc1ccc2noc3c2c1C(=O)c1ccccc1-3,-8,13,56*,60*,-187,29,44*,49*,
COc1ccc(-c2[nH]c(-c3cc(OC)c4c(c3)OCO4)nc2-c2ccccc2)cc1,-5,17,30,33,5,29,·,·,
CCN(CC)CCN(C(=O)c1ccc(C(=O)c2ccccc2)cc1)c1nc2ccc(OC)cc2s1,13,1,19,25,9,21,·,·,
Cc1ccc(C)c(N2CCN(S(=O)(=O)c3ccc4c(c3)CCN4C(=O)CCC(=O)O)CC2)c1,5,9,-8,5,3,13,·,·,
Cc1noc(/C=C/c2ccccn2)c1[N+](=O)[O-],-56,-2,53*,62*,1,51*,62*,54*,TIM10 conf=58*

# Source: PubChem
